# PubChem BioAssay
# Potency and affinity values are given separately. The source made the active and inactive calls. Entries that show only a call come without a potency. No rule for the calls is given here.
# Experiment: IOSE-T80 ovarian epithelial cell cytotoxicity, dose response, cytotoxicity control for PAX8 inhibitor project, plate reader, dry powder samples (AID 743045);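 also: more negative values mean more cell killing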
# Details: IOSE-T80 ovarian epithelial cells; series mostly up to 35 µM
row,SMILES,outcome
1,C[C@H]1CCCCO[C@H](CN(C)C(=O)Nc2ccc(C(F)(F)F)cc2)[C@@H](C)CN([C@@H](C)CO)C(=O)c2cc(NS(=O)(=O)c3cccs3)ccc2O1,inactive
2,C[C@@H]1CN([C@@H](C)CO)C(=O)c2cc(N(C)C)ccc2O[C@@H](C)CCCCO[C@H]1CN(C)S(=O)(=O)c1ccc(F)cc1,inactive
3,C[C@H](CO)N1C[C@H](C)[C@@H](CN(C)S(=O)(=O)c2ccc(Cl)cc2)OCCCC[C@H](C)Oc2ccc(NS(=O)(=O)c3ccc(F)cc3)cc2C1=O,inactive
4,COc1ccccc1NC(=O)N1CCCCN2[C@H](C1)[C@@H](c1ccc(-c3cccc(C#N)c3)cc1)[C@@H]2CO,inactive
5,COc1ccc(NC(=O)Nc2ccc3c(c2)C(=O)N([C@@H](C)CO)C[C@@H](C)[C@@H](CN(C)Cc2ccc(C(F)(F)F)cc2)O3)cc1,inactive
6,COc1ccc(S(=O)(=O)Nc2ccc3c(c2)C(=O)N([C@H](C)CO)C[C@H](C)[C@H](CN(C)S(=O)(=O)c2ccc(F)cc2)OCCCC[C@H](C)O3)cc1,inactive
7,COc1cccc(-c2ccc3c(c2)[C@@H]2[C@@H](CCN2S(=O)(=O)c2ccccc2C)[C@H](CO)N3C)c1,inactive
8,C[C@H]1CCCCO[C@H](CN(C)Cc2ccc(C(F)(F)F)cc2)[C@@H](C)CN([C@@H](C)CO)C(=O)c2cc(NC(=O)Nc3ccc(F)cc3)ccc2O1,inactive
9,C[C@H]1CN([C@@H](C)CO)S(=O)(=O)c2ccc(C#Cc3ccccc3F)cc2O[C@H]1CN(C)C(=O)c1ccc2c(c1)OCO2,inactive
10,CC(C)(C)c1nnc(NC(=O)CCS(=O)(=O)c2ccccc2)s1,inactive
11,C[C@@H]1CCCCO[C@@H](CN(C)Cc2ccncc2)[C@H](C)CN([C@@H](C)CO)C(=O)c2cc(NC(=O)Nc3ccc(C(F)(F)F)cc3)ccc2O1,inactive
12,C[C@@H]1CCCCO[C@H](CN(C)C(=O)c2ccccc2)[C@H](C)CN([C@@H](C)CO)C(=O)c2cc(NC(=O)Nc3ccc(C(F)(F)F)cc3)ccc2O1,inactive
13,C[C@@H]1CCCCO[C@H](CN(C)C(=O)Cc2ccccc2)[C@@H](C)CN([C@@H](C)CO)C(=O)c2cc(NS(=O)(=O)c3ccc(Cl)cc3)ccc2O1,inactive
14,C[C@@H]1CCCCO[C@H](CN(C)Cc2ccncc2)[C@H](C)CN([C@H](C)CO)C(=O)c2cc(NC(=O)Nc3ccc(C(F)(F)F)cc3)ccc2O1,inactive
15,C[C@@H]1CCCCO[C@H](CN(C)Cc2ccc(C(F)(F)F)cc2)[C@@H](C)CN([C@@H](C)CO)C(=O)c2cc(NC(=O)c3ccccc3)ccc2O1,inactive
16,O=S(=O)(c1ccccc1F)N1CC[C@@H]2[C@H](CO)Nc3ccc(C4=CCCCC4)cc3[C@@H]21,inactive

# Experiment: A2780 ovarian cancer cell cytotoxicity, dose response, cytotoxicity control, plate reader, dry powder samples (AID 743046)
# Details: series mostly up to 35 µM
row,SMILES,outcome
1,O=C(CCS(=O)(=O)c1ccccc1)Nc1nc2ccc(F)cc2s1,inactive
2,C[C@@H]1CCCCO[C@@H](CN(C)Cc2ccc(C(F)(F)F)cc2)[C@H](C)CN([C@@H](C)CO)C(=O)c2cc(NS(=O)(=O)c3ccc(Cl)cc3)ccc2O1,inactive
3,COc1ccc2c3c([nH]c2c1)[C@@H](CO)N(C(=O)Nc1cccc(F)c1)CC31CCN(S(=O)(=O)c2cccc(C)c2)CC1,inactive
4,C[C@@H]1CN([C@@H](C)CO)C(=O)c2cc(NC(=O)CCC(F)(F)F)ccc2O[C@@H](C)CCCCO[C@H]1CN(C)Cc1ccc(C(F)(F)F)cc1,inactive
5,C[C@H](CO)N1C[C@H](C)[C@H](CN(C)CC2CCCCC2)OCCCC[C@H](C)Oc2ccc(NC(=O)Nc3ccccc3)cc2C1=O,inactive
6,O=C(CN1C(=O)c2ccccc2S1(=O)=O)c1ccc(Cl)cc1Cl,inactive
7,CN(C)CCCN(C(=O)CCOc1ccccc1)c1nc2c(F)cccc2s1,inactive
8,COc1ccc(C#Cc2ccc([C@H]3[C@@H](CO)N4CCCCN(C(=O)Nc5ccccc5)C[C@H]34)cc2)cc1,inactive
9,COc1ccc(-c2cc(C(F)(F)F)nc(S(=O)(=O)CCCC(=O)Nc3cc(C)on3)n2)cc1OC,inactive
10,C[C@H]1CCCCO[C@@H](CN(C)Cc2ccncc2)[C@@H](C)CN([C@@H](C)CO)C(=O)c2cc(NC(=O)Nc3ccc(C(F)(F)F)cc3)ccc2O1,inactive
11,C[C@@H]1CN([C@H](C)CO)C(=O)c2cc(NC(=O)Cc3ccccc3)ccc2O[C@@H](C)CCCCO[C@H]1CN(C)Cc1ccc(C(F)(F)F)cc1,inactive
12,O=C(C1CCC1)N1CCCCN2[C@H](CO)[C@H](c3ccc(-c4cccc(F)c4)cc3)[C@H]2C1,inactive
13,C[C@H]1CCCCO[C@H](CN(C)C(=O)Nc2ccc(C(F)(F)F)cc2)[C@@H](C)CN([C@@H](C)CO)C(=O)c2cc(NS(=O)(=O)c3cccs3)ccc2O1,inactive
14,COc1ccccc1C#Cc1ccc([C@H]2[C@H](C#N)N(C(=O)C3CCCC3)[C@H]2CO)cc1,inactive
15,C[C@@H]1CN([C@@H](C)CO)C(=O)c2cc(N(C)C)ccc2O[C@@H](C)CCCCO[C@H]1CN(C)S(=O)(=O)c1ccc(F)cc1,inactive
16,COc1ccccc1NC(=O)N1CCCCN2[C@H](C1)[C@@H](c1ccc(-c3cccc(C#N)c3)cc1)[C@@H]2CO,inactive
17,COc1ccc(NC(=O)Nc2ccc3c(c2)C(=O)N([C@@H](C)CO)C[C@@H](C)[C@@H](CN(C)Cc2ccc(C(F)(F)F)cc2)O3)cc1,inactive
18,COc1ccc(S(=O)(=O)Nc2ccc3c(c2)C(=O)N([C@H](C)CO)C[C@H](C)[C@H](CN(C)S(=O)(=O)c2ccc(F)cc2)OCCCC[C@H](C)O3)cc1,inactive
19,COc1cccc(-c2ccc3c(c2)[C@@H]2[C@@H](CCN2S(=O)(=O)c2ccccc2C)[C@H](CO)N3C)c1,inactive
20,C[C@H]1CCCCO[C@H](CN(C)Cc2ccc(C(F)(F)F)cc2)[C@@H](C)CN([C@@H](C)CO)C(=O)c2cc(NC(=O)Nc3ccc(F)cc3)ccc2O1,inactive
21,C[C@H]1CN([C@@H](C)CO)S(=O)(=O)c2ccc(C#Cc3ccccc3F)cc2O[C@H]1CN(C)C(=O)c1ccc2c(c1)OCO2,inactive
22,CC(C)(C)c1nnc(NC(=O)CCS(=O)(=O)c2ccccc2)s1,inactive
23,C[C@@H]1CCCCO[C@@H](CN(C)Cc2ccncc2)[C@H](C)CN([C@@H](C)CO)C(=O)c2cc(NC(=O)Nc3ccc(C(F)(F)F)cc3)ccc2O1,inactive
24,C[C@@H]1CCCCO[C@H](CN(C)Cc2ccncc2)[C@H](C)CN([C@H](C)CO)C(=O)c2cc(NC(=O)Nc3ccc(C(F)(F)F)cc3)ccc2O1,inactive
25,C[C@@H]1CCCCO[C@H](CN(C)Cc2ccc(C(F)(F)F)cc2)[C@@H](C)CN([C@@H](C)CO)C(=O)c2cc(NC(=O)c3ccccc3)ccc2O1,inactive
26,O=S(=O)(c1ccccc1F)N1CC[C@@H]2[C@H](CO)Nc3ccc(C4=CCCCC4)cc3[C@@H]21,inactive
